Reference: PubChem BioAssay (EPA / NIEHS)
Active and inactive are the calls of the source. The calls were made as follows: active = hit-call score of the fitted dose curve at least 0.9, where 1 is the maximum; inactive = score below 0.9.

Tests used:
[1] = molecular target: Bile acid receptor (Homo sapiens) (UniProt Q96RI1); assay: ATG_IR1_CIS: Attagene CIS-FACTORIAL HepG2 Assay for human Nuclear Receptor Subfamily 1 Group H Member 4 (NR1H4), IR1 submotif (AID 2282946); conditions: IR1 reporter transcription, actives raise or lower the signal
Bile acid receptor (Homo sapiens), sequence (Q96RI1 whole entry, looked up): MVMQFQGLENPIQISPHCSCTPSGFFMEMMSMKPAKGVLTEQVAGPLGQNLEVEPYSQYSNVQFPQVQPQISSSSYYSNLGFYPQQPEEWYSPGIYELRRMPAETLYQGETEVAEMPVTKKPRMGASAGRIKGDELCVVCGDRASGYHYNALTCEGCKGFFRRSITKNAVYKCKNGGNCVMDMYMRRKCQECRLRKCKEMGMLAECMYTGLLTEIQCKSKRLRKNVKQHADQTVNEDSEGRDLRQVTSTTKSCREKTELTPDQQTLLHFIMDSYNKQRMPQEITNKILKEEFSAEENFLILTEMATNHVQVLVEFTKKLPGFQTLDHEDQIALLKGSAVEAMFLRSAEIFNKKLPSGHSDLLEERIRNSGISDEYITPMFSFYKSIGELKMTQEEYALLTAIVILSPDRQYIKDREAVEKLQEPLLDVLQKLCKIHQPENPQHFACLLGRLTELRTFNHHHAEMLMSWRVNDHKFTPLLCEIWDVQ
Summary of the method: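 Readout: reporter transcript levels by RT-PCR with fluorescent capillary electrophoresis, from HepG2 cells transiently transfected with multiplexed cis-regulated reporters and dosed 24 h. Gain- or loss-of-signal fitted versus DMSO negative control.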

[2] = ATG_GRE_CIS: Attagene CIS-FACTORIAL HepG2 Assay for human Glucocorticoid Response Elements (GRE) (AID 2282947); conditions: HepG2 GRE cis-reporter, Attagene multiplex mRNA; actives raise or lower the signal
Summary of the method: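 HepG2, transient cis-reporter transfection, 24 h. Reporter mRNA: RT-PCR then CE, fluorescence. Fit both directions vs DMSO.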

[3] = ATG_ISRE_CIS: Attagene CIS-FACTORIAL HepG2 Assay for human Interferon Regulatory Factor 1 (IRF1) binding to an Interferon-Stimulated Response Element (ISRE) (AID 2282948); conditions: HepG2 ISRE cis-reporter (Attagene), mRNA transcription readout; actives raise or lower the signal
Summary of the method: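 Read-out: fluorescent RT-PCR products resolved by capillary electrophoresis, reporting endogenous transcription factor activity via ISRE-driven reporter mRNA in transfected HepG2 cells dosed for 24 h; gain or loss fitted relative to DMSO.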

[4] = ATG_M_32_CIS: Attagene CIS-FACTORIAL HepG2 Assay for M32 Transcription Factor (Internal Marker) (AID 2282949); conditions: HepG2 Attagene cis-factorial M32 reporter, mRNA; actives raise or lower the signal;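 also: background control marker of the multiplexed CIS panel rather than a real target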
Summary of the method: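 Using DMSO as baseline, bidirectional curve fits were applied to reporter mRNA signals. These came from transiently transfected HepG2 cells exposed for 24 h, with RNA analysed by RT-PCR, FAM primer extension, HpaI digestion and CE.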

[5] = ATG_M_06_CIS: Attagene CIS-FACTORIAL HepG2 Assay for M06 Transcription Factor (Internal Marker) (AID 2282950); conditions: HepG2 Attagene CIS-FACTORIAL M06 internal marker reporter; actives raise or lower the signal
Summary of the method: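 HepG2 liver cells, 24 h exposure. Reporter transcripts from transfected cis-element constructs quantified by RT-PCR/capillary electrophoresis fluorescence. Bidirectional curve fit against DMSO.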

[6] = molecular target: Hypoxia-inducible factor 1-alpha (Homo sapiens) (UniProt Q16665); assay: ATG_HIF1a_CIS: Attagene CIS-FACTORIAL HepG2 Assay for human Hypoxia Inducible Factor 1 (HIF1A) (AID 2282951); conditions: HepG2 Attagene cis-factorial HIF1a reporter transcription; actives raise or lower the signal
Hypoxia-inducible factor 1-alpha (Homo sapiens), sequence (Q16665 whole entry, looked up): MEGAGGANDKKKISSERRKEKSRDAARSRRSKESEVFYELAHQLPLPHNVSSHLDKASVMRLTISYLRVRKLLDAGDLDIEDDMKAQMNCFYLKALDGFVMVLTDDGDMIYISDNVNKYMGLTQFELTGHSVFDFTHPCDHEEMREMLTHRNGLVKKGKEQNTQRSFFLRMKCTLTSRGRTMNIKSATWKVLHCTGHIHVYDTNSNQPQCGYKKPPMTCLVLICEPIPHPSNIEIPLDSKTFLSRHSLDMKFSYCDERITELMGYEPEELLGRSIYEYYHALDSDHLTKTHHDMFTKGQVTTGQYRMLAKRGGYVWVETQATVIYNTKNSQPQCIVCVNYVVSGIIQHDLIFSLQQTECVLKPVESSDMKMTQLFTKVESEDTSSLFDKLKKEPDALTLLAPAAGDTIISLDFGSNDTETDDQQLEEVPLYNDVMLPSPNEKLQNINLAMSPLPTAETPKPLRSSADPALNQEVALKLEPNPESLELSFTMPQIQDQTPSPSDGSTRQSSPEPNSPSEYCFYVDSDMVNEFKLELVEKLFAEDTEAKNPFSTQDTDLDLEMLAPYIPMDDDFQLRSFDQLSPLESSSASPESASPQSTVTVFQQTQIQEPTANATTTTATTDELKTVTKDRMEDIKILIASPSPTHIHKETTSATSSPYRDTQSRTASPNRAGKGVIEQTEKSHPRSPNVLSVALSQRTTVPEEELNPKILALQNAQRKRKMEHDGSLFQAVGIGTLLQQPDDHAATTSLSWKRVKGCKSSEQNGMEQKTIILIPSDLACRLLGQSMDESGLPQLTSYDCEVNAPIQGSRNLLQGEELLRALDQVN
Summary of the method: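 In this multiplexed cell assay, HepG2 cells bearing transfected cis reporters are dosed for 24 h and reporter mRNA is read by RT-PCR plus capillary electrophoresis; signal increases and decreases are both scored against DMSO.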

[7] = molecular target: Hepatocyte nuclear factor 6 (Homo sapiens) (UniProt Q9UBC0); assay: ATG_HNF6_CIS: Attagene CIS-FACTORIAL HepG2 Assay for human Hepatocyte Nuclear Factor 6 (HNF6) (AID 2282952); conditions: HepG2 Attagene cis-factorial HNF6 reporter transcription; actives raise or lower the signal
Hepatocyte nuclear factor 6 (Homo sapiens), sequence (Q9UBC0 whole entry, looked up, the tested form may be a part): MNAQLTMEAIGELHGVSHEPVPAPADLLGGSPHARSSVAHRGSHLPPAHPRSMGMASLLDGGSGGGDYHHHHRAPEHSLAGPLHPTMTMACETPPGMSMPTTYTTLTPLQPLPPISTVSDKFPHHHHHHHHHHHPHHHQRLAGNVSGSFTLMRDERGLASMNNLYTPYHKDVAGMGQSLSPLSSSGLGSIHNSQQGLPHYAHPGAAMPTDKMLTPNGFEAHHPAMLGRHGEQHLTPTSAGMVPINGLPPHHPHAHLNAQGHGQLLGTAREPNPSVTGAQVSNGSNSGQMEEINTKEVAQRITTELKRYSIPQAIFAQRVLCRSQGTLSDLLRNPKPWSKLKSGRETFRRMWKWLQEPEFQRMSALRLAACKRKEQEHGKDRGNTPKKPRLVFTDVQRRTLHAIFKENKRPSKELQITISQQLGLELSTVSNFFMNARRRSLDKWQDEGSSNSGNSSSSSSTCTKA
Summary of the method: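 First, HepG2 cells were transfected with the multiplexed cis reporter library and dosed with chemical for 24 h. Next, RNA was reverse-transcribed, PCR-amplified and fluorescently labelled. Finally, HpaI-digested fragments were read by capillary electrophoresis.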

[8] = molecular target: Heat shock factor protein 1 (Homo sapiens) (UniProt Q00613); assay: ATG_HSE_CIS: Attagene CIS-FACTORIAL HepG2 Assay for human Heat Shock Transcription Factor 1 (HSE) (AID 2282953); conditions: HepG2 HSE cis-reporter, Attagene RNA transcription; actives raise or lower the signal
Heat shock factor protein 1 (Homo sapiens), sequence (Q00613 whole entry, looked up, the tested form may be a part): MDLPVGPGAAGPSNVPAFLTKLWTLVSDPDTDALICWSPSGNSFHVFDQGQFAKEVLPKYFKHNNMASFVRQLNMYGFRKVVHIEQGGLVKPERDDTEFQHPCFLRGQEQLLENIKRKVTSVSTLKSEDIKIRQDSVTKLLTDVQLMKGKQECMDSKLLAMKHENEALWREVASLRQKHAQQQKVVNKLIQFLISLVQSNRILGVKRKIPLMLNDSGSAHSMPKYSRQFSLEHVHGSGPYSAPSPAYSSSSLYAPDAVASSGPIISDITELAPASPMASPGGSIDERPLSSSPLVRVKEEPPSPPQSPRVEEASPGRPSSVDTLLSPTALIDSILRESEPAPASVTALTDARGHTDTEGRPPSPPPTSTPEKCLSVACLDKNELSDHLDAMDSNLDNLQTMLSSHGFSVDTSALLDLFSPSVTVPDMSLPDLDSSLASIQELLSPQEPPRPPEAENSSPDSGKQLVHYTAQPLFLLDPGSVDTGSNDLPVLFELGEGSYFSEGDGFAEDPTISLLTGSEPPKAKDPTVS
Summary of the method: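 Endogenous transcription factor activity captured via cis-promoter reporter units transfected into HepG2; treatment lasted 24 h. Fluorescence intensity of reporter fragments analysed with bidirectional curve fitting, DMSO baseline.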

[9] = ATG_MRE_CIS: Attagene CIS-FACTORIAL HepG2 Assay for human Metal Responsive Element (MRE) (AID 2282954); conditions: HepG2 MRE cis-reporter transcription, Attagene multiplex; actives raise or lower the signal
Summary of the method: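 Readout: capillary electrophoresis of 6-FAM-labelled, HpaI-digested RT-PCR reporter products. System: HepG2 cells carrying transient multiplexed cis reporters, dosed 24 h. Analysis: bidirectional fit, DMSO baseline.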

[10] = ATG_PBREM_CIS: Attagene CIS-FACTORIAL HepG2 Assay for human Phenobarbital-responsive Enhancer Module (PBREM) (AID 2282955); conditions: HepG2 PBREM cis-reporter, Attagene multiplexed transcription; actives raise or lower the signal
Summary of the method: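 After a 24 h incubation with test chemical, transfected HepG2 cells yield total RNA; reporter-specific RT-PCR products are fluorescently labelled, HpaI-digested and resolved by capillary electrophoresis against ROX size standards.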

[11] = molecular target: Paired box protein Pax-6 (Homo sapiens) (UniProt P26367); assay: ATG_Pax6_CIS: Attagene CIS-FACTORIAL HepG2 Assay for human Paired Box 6 (PAX6) (AID 2282956); conditions: HepG2 CIS-FACTORIAL PAX6 reporter transcription, RNA readout; actives raise or lower the signal
Paired box protein Pax-6 (Homo sapiens), sequence (P26367 whole entry, looked up): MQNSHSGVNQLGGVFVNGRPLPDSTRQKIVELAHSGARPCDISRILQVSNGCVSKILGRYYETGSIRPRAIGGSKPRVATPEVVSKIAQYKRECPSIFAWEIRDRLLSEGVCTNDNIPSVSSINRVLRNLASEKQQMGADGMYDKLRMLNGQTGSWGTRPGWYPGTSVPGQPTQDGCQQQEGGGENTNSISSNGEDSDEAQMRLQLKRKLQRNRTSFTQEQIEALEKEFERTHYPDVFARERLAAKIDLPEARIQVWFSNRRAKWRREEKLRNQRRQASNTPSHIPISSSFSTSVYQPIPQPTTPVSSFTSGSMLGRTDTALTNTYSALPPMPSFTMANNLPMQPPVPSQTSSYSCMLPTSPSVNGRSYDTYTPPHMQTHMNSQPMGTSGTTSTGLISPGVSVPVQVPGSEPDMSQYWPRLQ
Summary of the method: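 Readout: reporter transcript fluorescence after RT-PCR and capillary electrophoresis. Cells: HepG2, transiently transfected with cis-regulated MRTUs. Exposure 24 h. Gain or loss of signal fitted bidirectionally relative to DMSO.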

[12] = ATG_PXRE_CIS: Attagene CIS-FACTORIAL HepG2 Assay for human Pregnane X Receptor Element (PXRE) (AID 2282957); conditions: HepG2 Attagene CIS-FACTORIAL PXRE reporter, mRNA; actives raise or lower the signal
Summary of the method: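 After a 24 h chemical incubation, total RNA from transfected HepG2 cells was reverse-transcribed and reporter cDNA amplified, FAM-labeled, HpaI-digested and sized by capillary electrophoresis. DMSO served as baseline for bidirectional curve fitting.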

[13] = ATG_RORE_CIS: Attagene CIS-FACTORIAL HepG2 Assay for human RAR-related Orphan Receptor Element (RORE) (AID 2282959); conditions: HepG2 Attagene cis-factorial RORE reporter, mRNA; actives raise or lower the signal
Summary of the method: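 Fluorescence intensity of reporter-specific cDNA fragments, separated by capillary electrophoresis, gives the signal. Source: HepG2 liver cells transiently transfected with cis-element reporters and exposed 24 h; DMSO-normalized bidirectional fit.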

[14] = ATG_Sox_CIS: Attagene CIS-FACTORIAL HepG2 Assay for human SRY-box transcription factor (SOX) (AID 2282960); conditions: HepG2 Attagene cis-factorial SOX reporter, mRNA; actives raise or lower the signal
Summary of the method: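 After 24 h of chemical treatment, transfected HepG2 reporter cells are lysed for total RNA. Transcript levels come from RT-PCR with labelled primer extension and capillary electrophoresis, analysed bidirectionally versus DMSO.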

[15] = molecular target: Transcription factor Sp1 (Homo sapiens) (UniProt P08047); assay: ATG_Sp1_CIS: Attagene CIS-FACTORIAL HepG2 Assay for human Specificity Protein 1 (Sp1) (AID 2282961); conditions: HepG2 Sp1 cis-reporter transcription, actives raise or lower the signal
Transcription factor Sp1 (Homo sapiens), sequence (P08047 whole entry, looked up): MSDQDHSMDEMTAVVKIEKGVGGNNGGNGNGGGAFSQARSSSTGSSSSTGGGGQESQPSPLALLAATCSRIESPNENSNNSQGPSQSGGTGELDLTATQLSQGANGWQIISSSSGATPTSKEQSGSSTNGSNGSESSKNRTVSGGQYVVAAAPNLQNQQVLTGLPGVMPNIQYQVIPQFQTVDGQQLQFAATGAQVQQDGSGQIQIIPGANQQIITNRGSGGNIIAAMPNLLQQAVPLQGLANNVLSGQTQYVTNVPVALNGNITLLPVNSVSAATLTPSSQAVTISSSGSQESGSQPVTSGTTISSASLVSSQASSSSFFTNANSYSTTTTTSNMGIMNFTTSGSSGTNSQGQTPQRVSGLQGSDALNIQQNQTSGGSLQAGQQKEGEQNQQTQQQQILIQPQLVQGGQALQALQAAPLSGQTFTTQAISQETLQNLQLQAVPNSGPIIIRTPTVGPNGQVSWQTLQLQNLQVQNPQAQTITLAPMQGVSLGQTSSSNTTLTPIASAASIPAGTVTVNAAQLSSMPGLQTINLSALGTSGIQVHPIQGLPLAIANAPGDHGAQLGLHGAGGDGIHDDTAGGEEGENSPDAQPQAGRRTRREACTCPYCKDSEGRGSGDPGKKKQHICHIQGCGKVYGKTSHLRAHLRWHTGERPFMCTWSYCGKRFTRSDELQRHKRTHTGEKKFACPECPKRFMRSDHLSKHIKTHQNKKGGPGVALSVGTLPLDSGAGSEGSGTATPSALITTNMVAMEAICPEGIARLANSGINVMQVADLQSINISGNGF
Summary of the method: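 Sp1-driven reporter mRNA, read as capillary electrophoresis fluorescence after RT-PCR, in transiently transfected HepG2 cells dosed for 24 h; signal change in either direction relative to DMSO.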

[16] = ATG_SREBP_CIS: Attagene CIS-FACTORIAL HepG2 Assay for human Sterol Regulatory Element Binding (SREBP) (AID 2282962); conditions: HepG2 Attagene cis-factorial SREBP reporter, mRNA; actives raise or lower the signal
Summary of the method: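 Readout: fluorescent reporter-transcript peaks resolved by capillary electrophoresis after RT-PCR. Cells were human HepG2 carrying transfected cis-promoter reporter constructs, dosed for 24 h. Gain or loss of signal was fitted against DMSO controls.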

[17] = molecular target: Signal transducer and activator of transcription 3 (Homo sapiens) (UniProt P40763); assay: ATG_STAT3_CIS: Attagene CIS-FACTORIAL HepG2 Assay for human Signal Transducer and Activator of Transcription 3 (STAT3) (AID 2282963); conditions: HepG2, Attagene cis-factorial STAT3 reporter transcription; actives raise or lower the signal
Signal transducer and activator of transcription 3 (Homo sapiens), sequence (P40763 whole entry, looked up): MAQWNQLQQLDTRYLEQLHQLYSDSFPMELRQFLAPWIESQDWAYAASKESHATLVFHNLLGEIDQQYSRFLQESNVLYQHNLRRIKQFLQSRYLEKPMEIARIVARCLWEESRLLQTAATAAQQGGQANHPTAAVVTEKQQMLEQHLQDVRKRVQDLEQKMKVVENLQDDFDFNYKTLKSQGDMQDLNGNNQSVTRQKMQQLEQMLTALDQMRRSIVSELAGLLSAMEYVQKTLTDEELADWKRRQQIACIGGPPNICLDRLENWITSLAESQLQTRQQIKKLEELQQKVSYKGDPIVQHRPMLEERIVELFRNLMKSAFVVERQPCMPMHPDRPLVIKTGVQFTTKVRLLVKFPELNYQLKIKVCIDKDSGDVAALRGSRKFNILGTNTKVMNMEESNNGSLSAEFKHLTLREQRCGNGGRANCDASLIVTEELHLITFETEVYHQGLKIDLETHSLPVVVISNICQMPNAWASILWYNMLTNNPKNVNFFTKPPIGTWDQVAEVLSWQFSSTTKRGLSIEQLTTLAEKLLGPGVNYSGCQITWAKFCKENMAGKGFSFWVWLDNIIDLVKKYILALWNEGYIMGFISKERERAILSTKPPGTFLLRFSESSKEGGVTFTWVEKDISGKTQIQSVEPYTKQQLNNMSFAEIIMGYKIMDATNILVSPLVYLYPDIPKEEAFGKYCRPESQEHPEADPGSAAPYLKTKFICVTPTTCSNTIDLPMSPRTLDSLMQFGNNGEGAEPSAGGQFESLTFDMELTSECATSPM
Summary of the method: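 Uses human liver HepG2 transiently carrying cis-regulated reporter transcription units. Following 24 h dosing, reporter mRNA induction was detected by RT-PCR and capillary electrophoresis, analysed bidirectionally versus DMSO.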

[18] = ATG_TA_CIS: Attagene CIS-FACTORIAL HepG2 Assay for human TA Basal Promoter (AID 2282964); conditions: HepG2 Attagene CIS-factorial TA basal promoter reporter; actives raise or lower the signal
Summary of the method: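 Fluorescence from labelled RT-PCR reporter fragments, separated by capillary electrophoresis, gives the signal. Cells: HepG2 transiently carrying multiple reporter units, 24 h chemical dosing. Gain or loss relative to DMSO.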

[19] = ATG_TCF_b_cat_CIS: Attagene CIS-FACTORIAL HepG2 Assay for human T-Cell-Factor with beta-catenin (TCF/b-cat) (AID 2282965); conditions: HepG2 TCF/beta-catenin cis-reporter transcription, actives raise or lower the signal
Summary of the method: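 Using capillary electrophoresis as the read-out, labelled reporter cDNA fragments from transiently transfected HepG2 were sized and quantified. Exposure lasted 24 hours; activity in either direction was referenced to DMSO.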

[20] = ATG_PPRE_CIS: Attagene CIS-FACTORIAL HepG2 Assay for human Peroxisome Proliferator-activated Response Element (PPRE) (AID 2282958); conditions: HepG2 PPRE cis-element reporter, Attagene transcription factor profiling; actives raise or lower the signal
Summary of the method: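 Multiplexed reporter transcription units under cis-regulatory promoters were transfected into HepG2 cells to capture endogenous factor activity. A 24 h incubation preceded RNA isolation and fluorescent RT-PCR fragment analysis.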

Measured: AC50

O=C(OCCCCCCOC(=O)c1ccccc1)c1ccccc1
not listed: [20]
inactive: all other assays above

Clc1cc(Cl)c2c(c1)N=C1CCCCCN1C2
active: [12] 13.2 µM | [19] 83.4 µM
not listed: [15]
inactive: all other assays above

CCCCCCCCOC(=O)c1cc(O)c(O)c(O)c1
active: [6] 16.9 µM | [12] 11.1 µM
not listed: [15]
inactive: all other assays above

Cc1oc2c(NC(=O)c3c(Cl)cccc3Cl)cccc2c1C(C)(C)O
inactive: [2] | [4] | [5] | [7] | [14] | [15] | [17]
active: [1] 158 µM | [3] 26.8 µM | [6] 37.8 µM | [8] 177 µM | [9] 129 µM | [10] 6.18 µM | [11] 85.7 µM | [12] 0.116 µM | [20] 71.8 µM | [13] 31.6 µM | [16] 6.28 µM | [18] 41.5 µM | [19] 25.4 µM

COCC(C)OCC(C)OCC(C)O (configuration not stated)
inactive: all assays above

COc1ccc2cc(S(=O)(=O)N[C@H](CC(=O)N[C@H](Cc3ccc(CN4[C@H](C)CCC[C@@H]4C)cc3)C(=O)N(C)C(C)C)c3ccc4c(c3)OCO4)ccc2c1
active: [3] 11 µM | [6] 1.38 µM | [9] 11 µM | [16] 0.564 µM | [18] 11 µM | [19] 11.2 µM
inactive: all other assays above
